Experimental findings from PubChem BioAssay are described below.

Where “and” joins values, the source holds several entries; their conditions need not be identical. Equal entries are not always repeated. Results filed as inconclusive are left out. Calls of active or inactive are those of the source. Unless noted, no stated cut-off is given here; in the data, active means inhibition above about 80%; inactive means the rest.

Assay [1] in a line: compounds altering circadian rhythm period length – cell-based, LOPAC library, luminescence reporter (AID 2774; call rule not given here;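 further: values are relative to mean of DMSO wells on each plate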). As to conditions: circadian reporter cells, at 7 µM, actives lie on both sides.
The nature of assay [2]: compounds altering viability of human ES cells (AID 493140; call rule not given here;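 further: cells exposed to compounds for four days before counting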). Conditions: human embryonic stem cell survival screen; stronger effect = higher value.
The test system of assay [3] is Hepatitis C virus NS3 helicase. Put plainly: blockers of NS3h binding to ssDNA – biochemical, fluorescence polarization, LOPAC1280 library, primary screen (AID 687035; in the data active means inhibition above about 37%). Conditions: Purified HCV NS3 helicase, Cy5-dT15 ssDNA binding fluorescence polarization; stronger effect = higher value; concentration not given here. A general note: In fluorescence polarisation assays a small probe gives low polarisation when free and higher when bound to something large.

Assay [4] in a line: compounds altering Cy5-DNA-NS3h complex signal – biochemical, LOPAC1280, artefact control for HCV NS3 helicase inhibitor project (AID 687037; call rule not given here). Conditions: Cy5-DNA-NS3h complex fluorescence interference counterscreen. (Counterscreens check selectivity or assay interference.)
A short description of assay [5]: viability loss in pontine glioma line – cell-based, SU-DIPG-XXV, MIPE5.0, CellTiter-Glo, qHTS, dose response (AID 1347065; cut-off not given, nearly all actives have AC50 up to about 26 µM;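 further: cells exposed to compound for 48 hours before ATP readout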). As to conditions: CellTiter-Glo ATP luminescence. For orientation: In ATP-based viability assays light output follows the ATP content of the culture.
A short description of assay [6]: growth inhibition of DIPG cells – cell-based, MIPE5.0 library, qHTS (AID 1347068; cut-off not given, nearly all actives have IC50 up to about 30 µM). As to conditions: SU-DIPG-XXV viability.
A short description of assay [7]: blockers of cellular phospholipid synthesis – cell-based, LOPAC library, screen 4, primary screen (AID 1347384; call rule not given here). As to conditions: animal cells, phospholipid biosynthesis inhibition screen; at 10 µM.
The target in assay [8] is NAD(+) hydrolase SARM1 (Homo sapiens) (UniProt Q6SZW1). Put plainly: blocking NAD cleavage by SARM1 SAM-TIR – cell lysate, NAD-Glo luminescence (AID 1508614;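 active means compound whose remaining NAD level is above about 45 nM, limit read from the data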). As to conditions: SAM-TIR HEK293T lysate NADase, at 1 µM, stronger effect = higher value.
Assay [9] deals with Aerobactin synthetase IucA (Klebsiella pneumoniae). The experiment in a line: inhibition of K. pneumoniae IucA enzyme – biochemical, Tocris library, absorbance (AID 1345561; call rule not given here;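 further: 100% = enzyme without compound and 0% = no enzyme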). As to conditions: purified IucA enzyme assay, absorbance (OD) read-out; stronger effect = lower value;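 tested at 8 µM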.
Assay [10] in a line: viability loss in pontine glioma line – cell-based, SU-DIPG-XIII, MIPE5.0, CellTiter-Glo, qHTS, dose response (AID 1347064; cut-off not given, nearly all actives have AC50 up to about 23 µM). Conditions: CellTiter-Glo ATP luminescence.
Assay [11] can be described thus: growth inhibition of DIPG cells – cell-based, MIPE4.0 library, CellTiter-Glo luminescence, qHTS (AID 1347066; cut-off not given, nearly all actives have AC50 up to about 30 µM;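 further: cells exposed to compound for 48 hours before readout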). Conditions: SU-DIPG-VI viability, CellTiter-Glo ATP luminescence.
The nature of assay [12]: growth inhibition, single agent or in combination, cell-based, chromothripsis tumors, cisplatin or BGB combos (AID 1671449).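 Further: cells exposed for 96 hours; 0% = vehicle DMSO and 100% = killing by high DMSO.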 As to conditions: LFS_MB_P medulloblastoma cells.
Assay [13] in a line: growth inhibition, single agent and combos, cell-based, chromothripsis tumors, cisplatin or BGB combos (AID 1671450).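 Further: cells exposed to compound for four days; 0% = vehicle DMSO and 100% = cell killing by high DMSO.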 Conditions: HDN33 neuroblastoma cells, stronger effect = higher value.
A short description of assay [14]: growth inhibition, single agents and combos, LFS_MB_1R, cell-based, cisplatin or BGB combos, synergistic combos for chromothripsis tumors (AID 1671452).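 Further: cells exposed for 96 hours before readout.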 As to conditions: LFS_MB_1R medulloblastoma cells, stronger effect = higher value.
Assay [15] in a line: growth inhibition, single agents and combos, HTB85, cell-based, BGB or cisplatin IC20 combos, synergistic combos for chromothripsis tumors (AID 1671453).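 Further: cells exposed for 96 hours before readout; 0% = vehicle DMSO and 100% = high DMSO killing control.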 Conditions: HTB85 osteosarcoma cells, drug combinations, stronger effect = higher value.
Assay [16] can be described thus: growth inhibition, MDA-MB-436, cell-based, BGB or cisplatin combos, synergistic combos for chromothripsis tumors (AID 1671458; call rule not given here;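 further: cells exposed for 96 hours; 0% = vehicle DMSO and 100% = killing by high DMSO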). As to conditions: MDA-MB-436 breast carcinoma growth inhibition, drug combinations, stronger effect = higher value.
Assay [17] is described as follows: BT084 cell growth, single and combined drugs, ICGC_MB145, cisplatin and BGB IC40 combos (AID 1671461).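 Further: cells exposed to drugs for 96 hours; 0% = vehicle DMSO and 100% = high DMSO full killing control.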 As to conditions: BT084 medulloblastoma cells, drug combinations, stronger effect = higher value.
Assay [18] can be described thus: RCMB18 cell growth, single agent and combined, cisplatin and BGB IC40 combos (AID 1671462).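 Further: cells exposed to compound for four days.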 As to conditions: RCMB18 medulloblastoma cells, stronger effect = higher value.
Assay [19] can be described thus: CRL1545 cell growth, single agent and combined, cisplatin and BGB IC20 combos (AID 1671464).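 Further: cells exposed to compound for 96 hours before readout; 0% = vehicle DMSO and 100% = high DMSO killing control.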 Conditions: CRL1545 osteosarcoma cells, stronger effect = higher value.
[20] abbreviates: measured here: combination with BGB IC40, at 0.05 µM.
Setting [21] is: measured here: with BGB IC20 combination, at 0.5 µM.
Where [22] appears, read: measured here: with cisplatin IC20 combination, at 0.5 µM.
[23] abbreviates: measured here: combination with cisplatin, at 0.5 µM.

Sequence of NAD(+) hydrolase SARM1 (Homo sapiens) (Q6SZW1 whole entry, looked up): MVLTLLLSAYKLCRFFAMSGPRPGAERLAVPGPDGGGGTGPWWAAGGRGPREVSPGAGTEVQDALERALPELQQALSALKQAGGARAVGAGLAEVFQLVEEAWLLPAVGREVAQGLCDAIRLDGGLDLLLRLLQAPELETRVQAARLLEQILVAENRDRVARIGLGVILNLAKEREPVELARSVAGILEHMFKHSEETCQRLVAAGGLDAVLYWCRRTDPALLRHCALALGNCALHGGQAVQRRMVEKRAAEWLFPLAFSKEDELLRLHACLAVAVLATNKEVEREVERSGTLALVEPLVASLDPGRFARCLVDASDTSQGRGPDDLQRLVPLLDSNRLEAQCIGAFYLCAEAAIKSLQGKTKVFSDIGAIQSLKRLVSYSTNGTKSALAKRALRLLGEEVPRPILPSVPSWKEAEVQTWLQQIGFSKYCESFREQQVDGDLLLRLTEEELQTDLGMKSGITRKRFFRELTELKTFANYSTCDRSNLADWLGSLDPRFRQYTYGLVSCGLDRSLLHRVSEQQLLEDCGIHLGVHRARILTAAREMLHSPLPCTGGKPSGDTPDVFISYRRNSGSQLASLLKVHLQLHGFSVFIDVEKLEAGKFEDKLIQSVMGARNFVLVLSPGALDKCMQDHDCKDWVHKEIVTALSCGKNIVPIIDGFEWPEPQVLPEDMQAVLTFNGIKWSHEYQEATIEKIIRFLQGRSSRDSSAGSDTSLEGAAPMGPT

With `CN[C@H](CC(C)C)C(=O)N[C@H]1C(=O)N[C@@H](CC(N)=O)C(=O)N[C@H]2C(=O)N[C@H]3C(=O)N[C@H](C(=O)N[C@H](C(=O)O)c4cc(O)cc(O)c4-c4cc3ccc4O)[C@H](O)c3ccc(c(Cl)c3)Oc3cc2cc(c3O[C@@H]2O[C@H](CO)[C@@H](O)[C@H](O)[C@H]2O[C@H]2C[C@](C)(N)[C@H](O)[C@H](C)O2)Oc2ccc(cc2Cl)[C@H]1O`, the period change in assay [1] is -0.05 h (inactive). In [2], the survival is 13.8 (inactive). The inhibition in assay [3] was -5% (inactive). The fluorescence ratio (interference) in assay [4] is 1 (inactive). Moreover, the compound was classed as inactive in assay [5], in assay [6] and in [7]. Besides, the remaining NAD in assay [8] is 10 nM (inactive).

As for `COc1cc2c(c(OC)c1OC)-c1ccc(OC)c(=O)cc1C(NC(C)=O)CC2` (configuration not stated), in assay [9], the remaining activity was 109% (inactive).

`CC(C)(O)CC[C@@H](O)[C@](C)(O)[C@H]1CC[C@@]2(O)C3=CC(=O)[C@@H]4C[C@@H](O)[C@@H](O)C[C@]4(C)[C@H]3CC[C@]12C`: the result in assay [10], in [5], in assay [11] and in assay [6] was inactive.

With `CCC(=O)NCC[C@@H]1CCc2ccc3c(c21)CCO3`, the outcome in [10], in [5], in assay [11] and in [6] was inactive. In addition, the remaining NAD in assay [8] is 10 nM (inactive).

Turning to `CCC[C@@H]1C[C@@H](C(=O)N[C@@H]([C@H]2O[C@H](SC)[C@H](O)[C@@H](O)[C@H]2O)[C@H](C)Cl)N(C)C1`, the outcome in [10], in assay [5] and in assay [6] was inactive. The remaining NAD in assay [8] is 10 nM (inactive).

In the case of `COc1cc(NS(C)(=O)=O)ccc1Nc1c2ccccc2nc2ccccc12`, the period change in assay [1] was -0.215 h (inactive). Also, the inhibition in [3] was -8% (inactive); in assay [12] (at 0.5 µM, stronger effect = higher value), 66.6% (inactive) and -15.7% (inactive); in assay [12] (measured here: combination with BGB IC20, at 0.005 µM), -8.73% and -9.94%; in [12] (measured here: combination with BGB IC40, at 0.005 µM) it was -5.2% and -25.6%; in assay [12] (setting [20]) it was -1.49% and -18.2%; in [12] (measured here: combination with cisplatin, at 0.5 µM, stronger effect = higher value), 79.4% and -1.04%. In addition, the inhibition in [12] (measured here: combination with cisplatin, at 5 µM, stronger effect = higher value) was 41.8% and 26.1%; in [13] (BGB combo, at 5 µM), 88.5% and 63.3%; in assay [13] (at 0.5 µM), 50.8% (inactive) and 41.9% (inactive); in assay [13] (cisplatin combo, at 5 µM) it was 68.8% and 65.8%; in assay [13] (setting [21]), 51.3% and 43.7%; in assay [13] (setting [22]), 45.8% and 24%. Also, the inhibition in [13] (single agent, at 5 µM) is 88.6% and 78.5%; in assay [14] (at 0.5 µM), 1.68% (inactive) and -19.1% (inactive); in assay [14] (setting [20]), 17.9% and -5.14%; in [14] (setting [23]), 10% and -20.9%; in assay [14] (measured here: combination with cisplatin, at 5 µM), 63.4% and 27.6%; in [15] (at 0.5 µM), 17.3% (inactive) and 24.9% (inactive). Further, the inhibition was 3.95% and 14.9% in assay [15] (measured here: with BGB IC20, at 0.5 µM); 82.3% and 79.8% in [15] (measured here: with BGB IC20, at 5 µM); 25% and 29.1% in [15] (measured here: with cisplatin IC20, at 0.5 µM); 87.8% and 84.6% in [15] (measured here: with cisplatin IC20, at 5 µM); 91% and 89.1% in assay [15] (single agent, at 5 µM); 43.4% (inactive) and 40.4% (inactive) in assay [16] (at 0.5 µM). In addition, the inhibition in assay [16] (measured here: BGB combination, at 0.5 µM) was 27.5% and 21.1%; in [16] (measured here: BGB combination, at 5 µM), 55% and 42.6%; in assay [16] (measured here: cisplatin combination, at 0.5 µM), 41.4% and 47.1%; in [16] (measured here: cisplatin combination, at 5 µM), 67.1% and 66.9%; in assay [17] (at 0.5 µM), -11.3% (inactive) and -37.4% (inactive); in [17] (cisplatin combination, at 0.5 µM), -2.36% and -21.2%. The inhibition in assay [17] (cisplatin combination, at 5 µM) was 23.7% and 15.2%; in [17] (measured here: BGB IC40 combination 0.05 uM, at 0.05 µM), 53.7% and -12.4%; in assay [17] (single agent, at 5 µM), 7.96% and 23.3%; in assay [18] (at 0.5 µM), -1.22% (inactive) and -23% (inactive); in assay [18] (cisplatin combo, at 5 µM), 58.3% and 44.1%; in [18] (measured here: BGB IC40 combination, at 0.05 µM), -16.8% and -37.3%. Further, the inhibition was 28.6% and 11.4% in assay [18] (setting [23]); 29.4% and 2.77% in [18] (single agent, at 5 µM); 24% (inactive) and 17.8% (inactive) in assay [19] (at 0.5 µM); 24.3% and 13.1% in assay [19] (setting [21]); 23.8% and 20.2% in [19] (setting [22]); 42.2% and 26.1% in [19] (single agent, at 0.05 µM). The inhibition in [19] (single agent, at 5 µM) was 82.1% and 75.5%. Further, the fluorescence ratio (interference) in [4] was 0.9 (inactive). For the same compound, the AC50 in assay [5] is 11.8 µM (active). Moreover, the compound was called inactive in assay [7]. In [8], the remaining NAD was 10 nM (inactive).

As for `O=C1c2c(O)cccc2[C@H]([C@@H]2O[C@H](CO)[C@@H](O)[C@H](O)[C@H]2O)c2cc(CO)cc(O)c21`, the call in assay [11] was inactive. Further, the remaining NAD in assay [8] is 10 nM (inactive).

With `COc1ccc(CCC(=O)c2c(O)cc(O[C@@H]3O[C@H](CO)[C@@H](O)[C@H](O)[C@H]3O[C@@H]3O[C@@H](C)[C@H](O)[C@@H](O)[C@H]3O)cc2O)cc1O`, the result in [11] was inactive.

As to `O=C(/C=C/c1ccc(O)c(O)c1)O[C@H](Cc1ccc(O)c(O)c1)C(=O)O`, the remaining activity in assay [9] is 105% (inactive).

`COc1c(O)cc2c(c1O)[C@@H]1O[C@H](CO)[C@@H](O)[C@H](O)[C@H]1OC2=O`: the call in [11] was inactive.

As for `C=C1C(=O)O[C@H]2[C@H]1CC/C(C)=C/CC[C@@]1(C)O[C@@H]21`, the remaining activity in assay [9] is 83.6% (inactive).

With `CCC[C@@H]1C[C@@H](C(=O)N[C@@H]([C@H]2O[C@H](SC)[C@H](O)[C@@H](O)[C@H]2O)[C@@H](C)O)N(C)C1`, the remaining NAD in assay [8] was 10 nM (inactive).

Regarding `CC(C)(S)[C@@H](N)C(=O)O`, the call in [10], in [5], in [11] and in [6] was inactive. For the same compound, the remaining NAD in assay [8] was 10 nM (inactive).

What is called inhibition is the drop in the measured response relative to a control, in per cent. The term remaining activity denotes the signal under treatment as a percentage of the control signal. Broadly, the AC50 is the concentration at which the activity in the assay is half-maximal.
